# HP1b chromo inh = HTS for Inhibitors of HP1-beta Chromodomain Interactions with Methylated Histone Tails; AlphaScreen HP1-beta / biotin-H3K9me3 peptide binding; Potency, µM (top dose mostly 114 µM), for the others: at the highest dose activity change, negative = inhibition, hits mostly inhibitors; 0.56% of 390,000 active; AID 540317, 2011; note: nearly all actives have a fitted effect of over 70% in size
#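 AlphaScreen: HP1-beta (50 nM) preformed 30 min with biotin-H3(1-18)K9me3 peptide (50 nM) in PBS pH 7.4, 0.01% Tween-20. Compound added for 30 min at RT, then streptavidin donor/nickel chelate acceptor beads (10 ug/mL) for 30 min.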
# BAZ2B inh = qHTS Assay for Inhibitors of BAZ2B | Bromodomain adjacent to zinc finger domain protein 2B (Homo sapiens), Q9UIF8 | AlphaScreen BAZ2B-H3K14Ac peptide displacement | Potency, µM (doses to about 114 µM), without a hit: top-dose activity change, negative = inhibition, most hits filed as inhibitors | 4.4% of 360,000 active | AID 504333, 2011; note: % is set by controls: 0 for no effect and ±100 for the full control effect; nearly all actives have a fitted effect of over 60% in size
# Target sequence (Q9UIF8 whole entry, looked up, the tested form may be a part): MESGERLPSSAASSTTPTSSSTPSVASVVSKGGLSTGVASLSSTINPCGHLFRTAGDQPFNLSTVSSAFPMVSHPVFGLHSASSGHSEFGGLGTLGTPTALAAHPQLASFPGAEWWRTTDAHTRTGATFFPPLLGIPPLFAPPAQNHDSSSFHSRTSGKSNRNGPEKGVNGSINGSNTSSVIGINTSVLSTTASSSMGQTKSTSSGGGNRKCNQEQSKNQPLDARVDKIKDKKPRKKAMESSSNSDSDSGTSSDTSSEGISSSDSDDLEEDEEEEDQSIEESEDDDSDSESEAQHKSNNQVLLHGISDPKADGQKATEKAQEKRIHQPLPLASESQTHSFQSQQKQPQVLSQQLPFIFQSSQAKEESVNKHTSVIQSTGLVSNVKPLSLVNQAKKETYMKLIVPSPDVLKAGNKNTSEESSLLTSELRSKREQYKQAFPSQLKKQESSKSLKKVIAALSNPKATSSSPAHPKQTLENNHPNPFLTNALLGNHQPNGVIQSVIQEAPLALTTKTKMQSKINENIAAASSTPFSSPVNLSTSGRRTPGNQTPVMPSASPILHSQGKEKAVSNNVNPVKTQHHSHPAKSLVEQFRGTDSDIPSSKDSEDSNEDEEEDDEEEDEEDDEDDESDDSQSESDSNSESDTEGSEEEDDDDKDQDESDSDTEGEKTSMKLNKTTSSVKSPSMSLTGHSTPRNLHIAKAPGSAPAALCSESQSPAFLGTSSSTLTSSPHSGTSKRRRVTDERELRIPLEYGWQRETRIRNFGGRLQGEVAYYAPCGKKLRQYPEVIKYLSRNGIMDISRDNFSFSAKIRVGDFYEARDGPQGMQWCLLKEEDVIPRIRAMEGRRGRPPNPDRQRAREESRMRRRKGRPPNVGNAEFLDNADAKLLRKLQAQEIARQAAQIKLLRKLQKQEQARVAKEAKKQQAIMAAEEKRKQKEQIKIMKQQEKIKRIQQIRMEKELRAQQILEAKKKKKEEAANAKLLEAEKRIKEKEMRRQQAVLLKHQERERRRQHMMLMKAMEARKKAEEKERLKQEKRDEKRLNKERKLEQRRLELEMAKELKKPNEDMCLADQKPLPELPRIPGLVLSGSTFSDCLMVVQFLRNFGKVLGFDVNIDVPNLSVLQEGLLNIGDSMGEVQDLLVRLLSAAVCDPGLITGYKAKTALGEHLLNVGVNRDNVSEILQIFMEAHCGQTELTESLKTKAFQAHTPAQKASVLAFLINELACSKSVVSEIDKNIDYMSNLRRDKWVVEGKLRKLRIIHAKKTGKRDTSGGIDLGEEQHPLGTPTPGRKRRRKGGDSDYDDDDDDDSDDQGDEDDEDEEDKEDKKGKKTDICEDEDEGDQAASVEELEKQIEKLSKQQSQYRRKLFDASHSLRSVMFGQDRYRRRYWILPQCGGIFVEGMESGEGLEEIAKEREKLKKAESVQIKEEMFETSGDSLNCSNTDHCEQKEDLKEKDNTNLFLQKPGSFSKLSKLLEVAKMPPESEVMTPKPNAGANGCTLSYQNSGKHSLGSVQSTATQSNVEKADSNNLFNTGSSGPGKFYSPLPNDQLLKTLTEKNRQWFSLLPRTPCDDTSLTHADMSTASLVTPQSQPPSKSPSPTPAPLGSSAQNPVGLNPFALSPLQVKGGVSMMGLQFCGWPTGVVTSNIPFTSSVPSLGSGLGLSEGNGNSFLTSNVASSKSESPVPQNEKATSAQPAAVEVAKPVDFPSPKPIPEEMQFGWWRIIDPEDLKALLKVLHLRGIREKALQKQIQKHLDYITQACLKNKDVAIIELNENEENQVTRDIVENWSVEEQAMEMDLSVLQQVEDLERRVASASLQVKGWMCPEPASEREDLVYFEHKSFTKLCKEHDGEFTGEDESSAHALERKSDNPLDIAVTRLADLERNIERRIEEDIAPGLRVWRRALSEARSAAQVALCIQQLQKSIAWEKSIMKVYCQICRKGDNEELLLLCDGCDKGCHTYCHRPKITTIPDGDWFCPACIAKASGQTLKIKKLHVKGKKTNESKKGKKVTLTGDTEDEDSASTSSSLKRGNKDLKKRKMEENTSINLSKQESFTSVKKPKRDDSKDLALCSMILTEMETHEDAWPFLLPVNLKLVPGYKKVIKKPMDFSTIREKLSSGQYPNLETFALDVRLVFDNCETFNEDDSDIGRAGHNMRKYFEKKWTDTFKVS
#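 AlphaScreen displacement of biotin-H3(5-23)K14Ac peptide (50 nM final) from BAZ2B (50 nM final) in PBS pH 7.4, 0.01% Tween-20; complex preformed 30 min RT, then compounds (top 110 uM) 30 min RT, beads 20 min dark.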
# JMJD2A Tudor = qHTS Assay for Inhibitors of JMJD2A-Tudor Domain; Potency, µM (titrated, usually from 114 µM), inactives show top-dose activity change, negative = inhibition, most hits filed as inhibitors; 4.4% of 390,000 active; AlphaScreen JMJD2A-Tudor / H3K4me3 peptide binding; note: % is set by controls: 0 for no effect and ±100 for the full control effect; nearly all actives have a fitted effect of over 50% in size
# G9a inh = qHTS Assay for Inhibitors of Histone Lysine Methyltransferase G9a | Histone-lysine N-methyltransferase EHMT2 (Homo sapiens), Q96KQ7 | G9a H3K9 monomethylation, AlphaScreen, 2 h | Potency, µM (titrated, usually from 102 µM), for the others: top-dose activity, negative = inhibition, actives largely listed as inhibitors | 8.8% of 350,000 active | AID 504332, 2011; note: % is set by controls: 0 for no effect and ±100 for the full control effect; nearly all actives have a fitted effect of over 75% in size
#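 Chemiluminescent proximity detection of H3K9 monomethylation, read after 10 min bead incubation in the dark. Reaction: 20 nM G9a, 500 nM biotin-H3K9 peptide, 20 uM SAM cofactor, 2 h, room temperature, following 15 min enzyme-compound preincubation.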
# Sfp PPTase inh = qHTS Assay for Inhibitors of Bacillus subtilis Sfp phosphopantetheinyl transferase (PPTase). AID 1490, 2009. Potency, µM, for the others: largest response in the series, negative = inhibition, actives largely listed as inhibitors. Biochemical Sfp PPTase activity, qHTS. 3.5% of 310,000 active;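 note: the enzyme is Sfp with the accession as filed and its product quenches rhodamine fluorescence; 0% = enzyme reaction without inhibitor and -100% = no enzyme wells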
#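 After 15 min at room temperature with compound, 15 nM Sfp received 5 uM rhodamine-CoA plus 12.5 uM BHQ-2-ybbR (50 mM Hepes pH 7.6, 10 mM MgCl2). Rate came from the fluorescence difference over 30 min, ex 525/em 598 nm.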
# 12-LOX inh = Primary qHTS assay for inhibitors of human arachidonate 12S-lipoxygenase (ALOX12): Round 2. Polyunsaturated fatty acid lipoxygenase ALOX12 (Homo sapiens), P18054. purified 12hLO, xylenol orange hydroperoxide absorbance. Potency, µM (titrated, usually from 108 µM), without a hit: at the highest dose activity change, negative = inhibition, actives largely listed as inhibitors. 1.1% of 580,000 active; note: % is set by controls: 0 for no effect and ±100 for the full control effect
#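 Purified human 12hLO (150 nM final) in 25 mM Hepes, 0.01% Triton X-100, pH 7.0 was preincubated 15 min at room temperature with compound. Then 40 uM arachidonic acid was added, 30 min. Hydroperoxide was read by Fe-XO absorbance ratio 573/405 nm.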
# Starred values were filed as active, the others as inactive; i = inactive; ? = inconclusive; . = no result given; ! = a repeat was not active; [ ] = dose if it differs, or a comment. A selection: hits, their analogues and other compounds. The true share with any hit is near 8.7%. Calls come from the whole dose curve; as a rule, active = well fitted curve in the direction sought with a large enough effect; inconclusive = small, poorly fitted or top-dose-only effect, or another doubt; inactive = no such curve, though single readings can be large; an effect the other way counts as inactive or inconclusive. Potency is the fitted concentration of half-maximal effect.
SMILES,HP1b chromo inh,BAZ2B inh,JMJD2A Tudor,G9a inh,Sfp PPTase inh,12-LOX inh
CNC(=O)NC(=O)C(NC1CCCc2ccccc21)c1ccccc1 (stereo not drawn),24%,-2%,-14%,?,7%,-6%
CCC(Oc1ccccc1)C(=O)NC1CCSC1=O (stereo not drawn),49%,-15%,-2%,45µM*,12%,8%
CCCCCCNc1c([N+](=O)[O-])cc(C)cc1[N+](=O)[O-],8.9µM*,.,13µM*,.,.,7%
C/C(=N\NC(=O)c1ccccn1)c1ccc(Cl)cc1,30%,?,-23%,.,89µM*,0%
Cc1ccc(C)c(N(CC(=O)NCCSCc2ccco2)S(C)(=O)=O)c1,13%,?,-35%,?,20µM*,178%
O=C1C[C@@H]2CCN(Cc3ccccc3)C[C@@H]2CCN1C1CCCCC1,.,.,.,.,.,13%[176 µM]
CN(Cc1ccccc1)Cc1cn([C@H]2CO[C@H]3[C@@H]2OC[C@@H]3NCc2ccc(N(C)C)cc2)nn1,.,.,.,.,.,14%
Oc1ccc(Cl)cc1C1=NNC(c2cccs2)C1 (stereo not drawn),-11%,-38%,-33%[11.4 µM],50µM*,-20%,?
Cc1ccc(-n2nnnc2SCC(=O)N(CC(C)C)c2c(N)n(CC(C)C)c(=O)[nH]c2=O)cc1,28%,-6%,-14%,-32%,5%,32%
CCc1ccc(-c2cc(C(F)(F)F)n3nc(C(=O)NCc4cnn(C)c4C)cc3n2)s1,.,.,.,.,.,3%
Nc1nc(Nc2ccc(F)c(Cl)c2)sc1C(=O)c1ccccc1,.,.,.,.,.,-7%
CCc1ccc(-c2nc(CSCC(=O)N3CCN(c4ccccn4)CC3)c(C)o2)cc1,-17%,50µM*,?,52%[59 µM],-8%,0%
CCCC(=O)N1Cc2ccccc2CC2(CCCN2Cc2ccncc2)C1 (stereo not drawn),.,.,.,.,.,9%[6.33 µM]
COc1cccc(CNC2CCCc3ccccc32)c1OC (stereo not drawn),?,?,79µM*,40µM*,-7%,?
CC(=O)N1CCN(c2ccc(Oc3ccc([N+](=O)[O-])c(C(F)(F)F)c3)cc2)CC1,-36%,?,?,50µM*,-11%,.
CN(C)c1ccc(CN[C@H]2C[C@H]3C(=O)NC[C@@H](CCC(=O)NCc4ccccc4)N3C2)cc1,.,.,.,.,.,22%
N#Cc1c(NC(=O)C2CC2)sc2c1CCCCC2,5%,-35%,-3%,89µM*,?,?
CCN(C=NC1=NN(c2cccc(C(F)(F)F)c2)CC1)CC,?,50µM*,50µM*,?,4%,?
CCOc1ccc(CN2CCSCC2)cc1,?,?,3.5µM*,?,-4%,?
O=S(=O)(NCC1(c2ccccc2)CCC1)c1cccc(F)c1,.,.,.,.,.,-7%
CCOc1ccc(S(=O)(=O)N2CCN(c3ccc(NCc4ccccc4)nn3)CC2)cc1,.,.,.,.,.,-4%
CNC(=O)COC(=O)/C=C/c1ccco1,37%,-7%,-14%,?,0%,11%
COc1ccc(C(=S)N2CCOCC2)cc1OS(=O)(=O)c1ccc(Br)cc1,-11%,-39%,-27%,45µM*,-5%,i
Cn1c(O)c(N=NC(=O)Cc2c[nH]c3ccccc23)c2ccccc21,-11%,.,?,.,.,6%
Cc1ccc(NC(=O)CCN2C(=O)c3cccc4cccc(c34)C2=O)cc1,25%,?,-17%,7%[59 µM],-18%,-11%
SMILES,HP1b chromo inh,BAZ2B inh,JMJD2A Tudor,G9a inh,Sfp PPTase inh,12-LOX inh
CC1=C(C)/C(=N\OS(=O)(=O)c2ccccc2)C=CC1=O,?,40µM*,56µM*,16µM*,40µM*,.
CC(C)NC(=O)N1CCOc2ccc(CCC(=O)O)cc2C1,.,.,.,.,.,15%
CSc1ccc(/C=N/n2c(C)nnc2C)cc1,10%,-4%,1%,?,12%,5%
Cc1cccc(N=Nc2c(O)[nH]c3ccc(Br)cc23)c1,23%,-22%,-28%,45µM*,9%,?
CCOc1cc(-c2nc(-c3ccccc3)c(-c3cc([N+](=O)[O-])ccc3C)[nH]2)ccc1O,-30%,?,?,14µM*,20%,?
CC(C)Oc1ccc(C(=O)/C=C2/C(=O)Nc3ccccc32)cc1,-4%,?,?,40µM*,-21%,?
CCCS(=O)(=O)c1nc(S(=O)(=O)c2ccc(C)cc2)c(N2CCc3ccccc3C2)s1,28%,24%,-10%,35µM*,-9%,-20%
O=C1N[C@@H]2CCN(S(=O)(=O)c3ccccc3)[C@@H]2C(=O)N1c1ccc(Oc2ccccc2)cc1,.,.,.,.,.,0%
COc1ccc(N2CCOCC2)c(NC(=O)c2ccc(Br)o2)c1,13%,?,-10%,?,-8%,2%
Cc1cccc(C(=O)c2ccc(C(C)(C)C)cc2)c1,.,.,.,.,.,27%
S=C1NNC2(NN1)C1CC3CC(C1)CC2C3,22%,-31%,?,8.9µM*,-3%,?
O=C(Cc1c(F)cccc1Cl)OCC(=O)C12CC3CC(CC(C3)C1)C2,.,.,.,.,.,15%
O=C(c1cc[nH]c(=O)c1)N1C[C@@H](CO)[C@H](c2ccccn2)C1,.,.,.,.,.,82%
CC(/C=N/N1CCN(Cc2ccccc2)CC1)=C\c1ccccc1,?,50µM*,45µM*,28µM*,-6%,-1%
Cc1ccc(N2CCN(S(=O)(=O)c3ccc(-n4cnnn4)cc3)CC2)c(C)c1,23%,-11%,-12%,-8%,5%,5%

# Bioassay records from PubChem.
